Data: ChEMBL document CHEMBL3988442, “University of Dundee, Small-Polar-MMV Screening Library” (2021)

Each molecule was assayed against AMP-activated protein kinase, AMPK (Homo sapiens) (UniProt P54646+O43741+P54619+Q9UGJ0+Q9Y478+Q13131+Q9UGI9) (assay: AMP-dependent Kinase enzyme assay. An in vitro enzyme assay that detects ADP turnover that is directly proportional to AMPK activity. This uses naive AMPK that is activated during the assay with MK-8722). Conditions: 30 µM.
Format: functional
Set-up: scale not given: direction of the effect not stated beside the values

SMILES	Percent Effect [%]
COCCN(CCOC)C(=O)c1cnn(C)c1C	-3.12
CCC1c2ccccc2CCN1CCNS(C)(=O)=O (centres undefined)	-4.87
CCN(Cc1nc(Cc2ccccc2)no1)C1CC1	9.85
CCn1nc(C)c(NC(=O)CN(C)C(C)c2nccs2)c1C (centres undefined)	-6.11
CCOc1ccccc1CN(C)C(=O)CN1C(=O)OC[C@@H]1C(C)C	5.19
COc1ccccc1CN(Cc1nc(CC(C)C)no1)C1CC1	14.9
CCC(CN1CCCC1)n1cncc1-c1cnn(-c2ccc(F)cc2)c1 (centres undefined)	12.9
Nc1nc(O)cc(N2CCC(c3cc(Cc4ccccc4)n[nH]3)CC2)n1	-82.1
C[C@@H]1CN(CC(=O)NCc2ccccn2)C[C@]1(C)O	8.43
Cc1ccnc(C2(C)CCCN2S(=O)(=O)c2ccccc2)n1 (centres undefined)	-5.61
CCC(=O)Nc1cccc(OCC(=O)N2CC=CC2C(C)C)c1 (centres undefined)	-4.81
CC(C)c1nnc2n1CCN(Cc1cc(Cl)c3c(c1)OCO3)C2	8.76
CC(Cc1cccc(F)c1)C(=O)NS(=O)(=O)c1cnn(C)c1 (centres undefined)	-5.21
COc1ccc(CCN2CCCC(n3cncn3)C2)cc1 (centres undefined)	0.286
Cc1sc2ncnc(N3CCCC3Cn3cccn3)c2c1C (centres undefined)	3.42
CCc1cc(=O)[nH]c(-c2ccc(NC(C)COC)nc2)n1 (centres undefined)	-2.5
CS(=O)(=O)NC(=O)c1ccn(-c2ccc(Cl)c(Cl)c2)n1	4.97
CNC(=O)c1cn2cc(-c3cccc(Cl)c3)n(CC3CC3)c(=O)c2n1	-3.37
Cc1c(C(=O)N2CCCN(S(C)(=O)=O)CC2)cnn1C	10.1
Cc1cc(CN(C)C(=O)c2cc(COc3ccccc3)[nH]n2)n[nH]1	1.22

SMILES	Percent Effect [%]
CCCC(C#N)NC(=O)c1sccc1CC (centres undefined)	6.7
Cc1ccc(S(=O)(=O)N(CC2CCOC2)C2CC2)cc1N(C)C (centres undefined)	-15
CCC1(CC)CC(=O)N(CC(O)c2ccc(F)cc2)C1=O (centres undefined)	8.69
CCc1ccc(N2CCC(NS(=O)(=O)N(CC)CC)CC2)cc1	1.78
CCN(Cc1ccoc1)C(=O)Nc1ccccc1CN(C)C(C)=O	2.94
Clc1ccc(COCC2CCN(Cc3ccccn3)CC2)cc1	4.9
CN(Cc1cccs1)Cc1nnsc1Cl	12.6
CN(C)S(=O)(=O)NCC1CCN(Cc2ccccc2F)CC1	-2.6
Cc1nc(C)c(C(=O)N2CCCc3c(F)ccc(F)c32)o1	-2.55
COc1ccc(CN(C)Cc2c(C)noc2C)c(Cl)c1OC	6
CN(C)c1nc2c(c(=O)[nH]1)Cc1ccccc1OC2	2.09
Cc1noc(C)c1CCCNC(=O)Nc1ccc2c(c1)CC(=O)N2	33.6
Cc1ccnc2c1NC(=O)CN2C(=O)CCc1ccccc1	-1.93
CCc1nc(C)c(C(=O)N2C[C@@H](C(=O)O)[C@H](C3CC3)C2)s1	2.29
CC(C)C(C(=O)O)c1cccc(Cl)c1 (centres undefined)	-3.52
C=Cn1cc(CN2CCC(c3ncc(Cl)cc3S(C)(=O)=O)CC2)c(C)n1	13.4
COc1cccc(NC(=O)CN(C(C)C)C2CC2)c1	-0.663
O=C1OC2(CCN(CC3CCCO3)CC2)CN1CCc1ccccc1 (centres undefined)	-11.7
CCC1CCCCN1C(=O)Cn1cnc(C#N)n1 (centres undefined)	-0.907
